Several values for one entry are separate records, joined by “and”; a condition that tells them apart may be missing. Identical values can stand only once. Unmarked numbers belong to inactive results. Results filed as inconclusive are left out. Where a call stands in place of a potency, no number is given. Activity calls are given as the source filed them. Unless noted, the call rests on the fitted dose curve; in most records, active means well fitted curve in the direction sought with a large enough effect; inconclusive means small, poorly fitted or top-dose-only effect, or another doubt; inactive means no such curve, though single readings can be large; an effect the other way counts as inactive or inconclusive.
Assays:
[1] = target: Cytochrome P450 2C9 (Homo sapiens) (UniProt P11712); assay: qHTS Assay for Inhibitors and Substrates of Cytochrome P450 2C9 (AID 883); further: nearly all actives have a fitted effect of over 60% in size; further: potency means the concentration at half of the fitted maximal effect
Method in brief: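 Luminescent read-out of deoxyluciferin hydroxylation, normalized to 57uM sulphaphenazole (AC100). Reaction: 10nM enzyme, 100uM Luciferin-H (equal to KM), 25mM KPO4, 10 min compound preincubation, then 60 min with NADPH regeneration, both at 37C.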

[2] = target: Cytochrome P450 3A4 (Homo sapiens) (UniProt P08684); assay: qHTS Assay for Activators of Cytochrome P450 3A4 (AID 885); further: nearly all actives have a fitted effect of over 65% in size; further: potency means the concentration at half of the fitted maximal effect
Method in brief: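 Using 20nM recombinant human CYP3A4 in potassium phosphate (200mM), substrate Luciferin-PPXE at 25uM, luminescent luciferin detection followed a 60-min RT NADPH reaction; data scaled to 57 uM ketoconazole.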

[3] = target: Cytochrome P450 2D6 (Homo sapiens) (UniProt P10635); assay: qHTS Assay for Inhibitors and Substrates of Cytochrome P450 2D6 (AID 891);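 further: luciferin methyl ether substrate demethylated by CYP2D6 with NADPH regeneration; nearly all actives have a fitted effect of over 60% in size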
Method in brief: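 Luminescent read-out of luciferin formed by 5 nM human CYP2D6 demethylating 30 uM Luciferin-ME EGE (Km level) over 60 min at room temperature after NADPH regeneration addition. Data normalized to full inhibition by 1.43 uM quinidine.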

[4] = target: Cytochrome P450 2C19 (Homo sapiens) (UniProt P33261); assay: qHTS Assay for Inhibitors and Substrates of Cytochrome P450 2C19 (AID 899); further: nearly all actives have a fitted effect of over 60% in size; further: potency means the concentration at half of the fitted maximal effect
Method in brief: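 Luminescence readout of luciferin formed from 10uM Luciferin-H EGE (KM level) by 5 nM CYP2C19 in 50mM KPO4. 60 min NADPH-driven reaction at 37C after 10 min compound preincubation; data scaled to 57uM ketoconazole inhibition.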

[5] = target: Cytochrome P450 3A4 (Homo sapiens) (UniProt P08684); assay: qHTS Assay for Inhibitors and Substrates of Cytochrome P450 3A4 (AID 884); further: series mostly up to about 57 µM; nearly all actives have a fitted effect of over 50% in size
Method in brief: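 Luminescent readout of luciferin produced by CYP3A4 (20 nM) dealkylation of Luciferin-PPXE, 25 uM (its KM). NADPH-driven reaction ran 60 min at RT after 10 min compound preincubation; data scaled to 57 uM ketoconazole as 100% inhibition.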

[6] = qHTS Assay for Identification of Small Molecule Agonists for Hypoxia Response Element Signaling Pathway (AID 914; active means well fitted activation curve with a large enough effect in the signal ratio, with a control signal flat, not every such curve was filed as active; the % refers to the signal ratio); details: ME-180 (cervical carcinoma) HRE-bla reporter, beta-lactamase ratio, CoCl2, 17 h; hits give high values
Method in brief: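 qHTS titration; ME-180 HRE-bla cells; EC50 CoCl2 co-treatment, 17 h at 37 degrees Celsius; CCF4 dye, ex 405nm, em 460nm and 530nm; %Activity from ratio; AC50.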

Chain of Cytochrome P450 2C19 (Homo sapiens) (P33261 whole entry, looked up): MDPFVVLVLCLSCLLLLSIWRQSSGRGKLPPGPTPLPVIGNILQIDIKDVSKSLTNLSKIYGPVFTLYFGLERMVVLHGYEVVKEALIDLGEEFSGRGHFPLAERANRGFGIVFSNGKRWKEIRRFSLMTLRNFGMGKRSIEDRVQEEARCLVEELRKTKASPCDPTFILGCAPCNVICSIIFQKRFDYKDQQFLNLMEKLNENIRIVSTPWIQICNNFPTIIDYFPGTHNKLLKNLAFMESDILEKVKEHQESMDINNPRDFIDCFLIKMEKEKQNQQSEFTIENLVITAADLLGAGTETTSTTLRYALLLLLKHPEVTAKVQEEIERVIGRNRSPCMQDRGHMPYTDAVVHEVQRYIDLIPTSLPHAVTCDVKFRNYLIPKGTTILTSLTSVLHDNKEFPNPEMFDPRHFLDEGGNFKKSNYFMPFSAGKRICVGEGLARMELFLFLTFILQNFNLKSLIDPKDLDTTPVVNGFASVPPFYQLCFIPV
Chain of Cytochrome P450 2C9 (Homo sapiens) (P11712 whole entry, looked up): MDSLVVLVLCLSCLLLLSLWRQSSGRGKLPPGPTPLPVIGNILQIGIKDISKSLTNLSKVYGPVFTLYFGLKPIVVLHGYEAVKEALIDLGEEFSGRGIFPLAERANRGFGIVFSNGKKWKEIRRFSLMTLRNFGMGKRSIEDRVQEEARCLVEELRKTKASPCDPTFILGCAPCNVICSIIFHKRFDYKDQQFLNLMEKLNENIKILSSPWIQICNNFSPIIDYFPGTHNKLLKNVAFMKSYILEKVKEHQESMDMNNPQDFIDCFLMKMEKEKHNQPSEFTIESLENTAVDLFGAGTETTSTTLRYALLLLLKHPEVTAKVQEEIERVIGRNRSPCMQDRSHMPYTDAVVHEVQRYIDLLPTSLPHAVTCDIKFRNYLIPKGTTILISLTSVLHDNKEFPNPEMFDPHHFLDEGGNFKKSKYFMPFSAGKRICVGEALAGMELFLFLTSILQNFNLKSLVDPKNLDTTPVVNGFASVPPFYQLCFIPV
Chain of Cytochrome P450 2D6 (Homo sapiens) (P10635 whole entry, looked up): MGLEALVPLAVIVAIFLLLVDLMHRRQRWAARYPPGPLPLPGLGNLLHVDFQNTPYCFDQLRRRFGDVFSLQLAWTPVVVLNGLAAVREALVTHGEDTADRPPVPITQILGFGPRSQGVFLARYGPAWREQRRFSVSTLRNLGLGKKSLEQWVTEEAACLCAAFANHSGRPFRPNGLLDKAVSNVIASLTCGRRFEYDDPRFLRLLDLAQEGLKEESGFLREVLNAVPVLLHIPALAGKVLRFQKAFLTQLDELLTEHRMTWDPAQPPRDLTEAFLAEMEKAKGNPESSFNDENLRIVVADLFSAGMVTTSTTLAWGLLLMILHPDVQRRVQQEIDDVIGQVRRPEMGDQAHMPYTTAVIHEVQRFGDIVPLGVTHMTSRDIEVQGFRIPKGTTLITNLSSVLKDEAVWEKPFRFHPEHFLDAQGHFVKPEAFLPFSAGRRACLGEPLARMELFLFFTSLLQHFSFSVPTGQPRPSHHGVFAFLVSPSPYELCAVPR
Chain of Cytochrome P450 3A4 (Homo sapiens) (P08684 whole entry, looked up): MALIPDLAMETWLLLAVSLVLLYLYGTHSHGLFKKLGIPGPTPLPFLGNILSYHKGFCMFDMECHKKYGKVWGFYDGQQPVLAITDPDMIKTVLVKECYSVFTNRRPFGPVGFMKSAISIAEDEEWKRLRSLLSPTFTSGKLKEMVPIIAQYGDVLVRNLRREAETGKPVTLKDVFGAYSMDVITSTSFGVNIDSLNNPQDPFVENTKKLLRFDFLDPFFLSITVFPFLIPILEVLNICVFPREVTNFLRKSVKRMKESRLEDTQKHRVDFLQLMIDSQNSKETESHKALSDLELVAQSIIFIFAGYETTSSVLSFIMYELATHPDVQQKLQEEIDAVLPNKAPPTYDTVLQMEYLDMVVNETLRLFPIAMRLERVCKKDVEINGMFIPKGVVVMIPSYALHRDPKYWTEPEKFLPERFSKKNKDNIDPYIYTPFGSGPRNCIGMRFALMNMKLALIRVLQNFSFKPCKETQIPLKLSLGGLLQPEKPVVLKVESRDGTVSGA

Row | SMILES | Potency [1] | activity change, positive = activation [2] | Potency [3] | Potency [4] | Potency [2] | Potency [5] | activation [6] [%]
1 | CC1Cc2c(COc3ccccc3)nc3c(c2CO1)CN(CCOc1ccccc1)CC3 (centres undefined) | inactive | -42% [at 11.4 µM] | inactive | inactive |  |  | 
2 | CCC(=O)[C@]12O[C@@]3(C4C(=O)OCCC41)N(CC)C(C)=C(C(=O)OC)C(c1ccccc1)N3C2=O (some centres undefined) | inactive | -34.2% [at 11.4 µM] | inactive | inactive |  |  | 
3 | COC1(C#CC2C=CC(OC(C)=O)C(COC(C)=O)O2)CCCCC1 (centres undefined) | inactive | -43% [at 11.4 µM] | inactive | inactive |  |  | 
4 | C=CCOC(=O)C(C(C)=O)C(NC(=O)OC)c1ccc2ccccc2c1 (centres undefined) | inactive | -46.5% [at 11.4 µM] | inactive | 126 nM (active) |  |  | 
5 | COC(=O)C(C(=O)OC)C1O[C@@]23COCCC2(C)C3c2ccccc21 (some centres undefined) | inactive | -34.9% [at 11.4 µM] | inactive | inactive |  |  | 
6 | C=CCOC(=O)C(C(C)=O)C(NC(=O)OC)c1ccco1 (centres undefined) | inactive | -42.1% [at 11.4 µM] | inactive | inactive |  |  | 
7 | COc1ccc(-c2ccccc2C2NC(C(=O)O)CCC2C)cc1 (centres undefined) | inactive | -42% [at 11.4 µM] | inactive | inactive |  |  | 
8 | COC(=O)C1=C(C)N(Cc2ccccc2)c2c(C(=O)OC)c(C(=O)OC)c(C(=O)OC)c(=O)n2C1c1ccccc1 (centres undefined) | inactive | -58.7% [at 11.4 µM] and -55.1% [at 11.4 µM] | inactive | inactive |  |  | 
9 | CCCCCCC#CC1C=CC(Oc2ccc(C=O)cc2)C(CO)O1 (centres undefined) | inactive | -35.2% [at 11.4 µM] | inactive | 3980 nM (active) |  |  | 
10 | CCOC(=O)OCC1OC(C#Cc2ccc(C)cc2C)C=CC1OC(=O)OCC (centres undefined) | inactive | -58.4% [at 11.4 µM] | inactive | inactive |  |  | 
11 | C=C(C)C(O)/C=C/CCCCCCC (centres undefined) | inactive | -33.5% [at 11.4 µM] | inactive | inactive |  |  | 
12 | CCCCC#CC1C=CC(Oc2cc(OC)c(OC)c(OC)c2)C(CO)O1 (centres undefined) | inactive | -45% [at 11.4 µM] | inactive | inactive |  |  | 
13 | COC(=O)NC(/C=C/c1ccccc1)[C@]1(C(C)=O)CCCC1=O (some centres undefined) | inactive | -41.6% [at 11.4 µM] | inactive | inactive |  |  | 
14 | COC(=O)C1=C(C)N(Cc2ccccc2)[C@]23O[C@](C(=O)OC)(C(=O)N2C1c1ccccc1)C(C(=O)OC)=C3C(=O)OC (some centres undefined) | inactive | -58% [at 11.4 µM] | inactive | 1580 nM (active) |  |  | 
15 | COC(=O)C/C=C/C(C)C(OCc1cccc(-c2ccccc2)c1)C1CCCCC1 (centres undefined) | inactive | -35.3% [at 11.4 µM] | inactive | inactive |  |  | 
16 | COC(C1CCCCC1)C(C)C(OCc1cccc(Br)c1)C(C)CO (centres undefined) | inactive | -47.3% [at 11.4 µM] | inactive | 1580 nM (active) |  |  | 
17 | COC(=O)C1=C(C)N(Cc2ccccc2)[C@]23O[C@](C(=O)OC)(C(=O)N2C1c1ccccc1)C1C(=O)N(C)C(=O)C13 (some centres undefined) | inactive | -51.8% [at 11.4 µM] and -36.4% [at 11.4 µM] | inactive | inactive |  |  | 
18 | COC(c1ccccc1)C(C)C(OC)C(C)C(OC)C(C)C(C)=O (centres undefined) | inactive | -36.1% [at 11.4 µM] | inactive | inactive |  |  | 
19 | C[C@@]12CCC3c4ccc(OC5C=CC(c6ccccc6)OC5CO)cc4CCC3C1CCC2=O (some centres undefined) | inactive |  | inactive | inactive | 3160 nM (active) |  | 
20 | C=C(C)C(O)/C=C/C=C/c1ccccc1 (centres undefined) | inactive | -32.8% [at 11.4 µM] | inactive | inactive |  |  | 
21 | COC(=O)NC(c1ccco1)[C@]1(C(C)=O)CCCC1=O (some centres undefined) | inactive | -35.9% [at 11.4 µM] | inactive | inactive |  |  | 
22 | COc1cccc([C@@H]2Oc3ccc(Br)cc3C(=O)[C@H]2O)c1 | 2510 nM (active) | -74.4% [at 11.4 µM] |  | 3160 nM (active) |  |  | 
23 | COC(=O)[C@@H]1C[C@@]2(O)[C@H](O)[C@H](O)[C@H](O)C[C@H]2N1CC1CC1 |  |  |  |  |  | inactive | 
24 | CCCCc1nc2c(c3c1CC(C)OC3)CN(CCOc1ccccc1)CC2 (centres undefined) | inactive | -59.6% [at 11.4 µM] |  | inactive |  |  | 
25 | COc1ccc(B(O)O)cc1 |  |  |  |  |  | inactive | 
26 | CO[C@H]1COC(=O)C/C=C\[C@@H](C)COC(=O)[C@H]2CCCN2C(=O)C/C=C\[C@H]1C | inactive |  |  |  |  |  | 11.3
27 | CCCCCCCC#Cc1ccccc1/C=N/S(=O)C(C)(C)C (centres undefined) | inactive | -47.5% [at 11.4 µM] | inactive | inactive |  |  | 
28 | COC(=O)[C@@H]1C[C@@]2(O)[C@@H](O)[C@@H](O)[C@@H](O)C[C@H]2N1CC1CC1 |  |  |  |  |  | inactive | 

From PubChem BioAssay (NCATS)
